Results on 5 molecules are retold here after PubChem BioAssay.

Inconclusive results are not listed. Calls of active or inactive are those of the source.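 How the source made its calls, unless noted: active means percent response above 42, roughly 3 SD of non-fluorescent test compounds; inactive means the rest.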

The nature of assay [1]: rapamycin-like changes in RPL19A-GFP expression – cell-based, S. cerevisiae, multiplex flow cytometry, primary screen (AID 1862; in the data active means percent of DMSO control GFP below about 86%;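 further: lower values mimic rapamycin by blocking the RPL19A rise seen in DMSO cells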). The settings on record: S. cerevisiae RPL19A-GFP strain, flow cytometry fluorescence, 3 h; at 10 µM; stronger effect = lower value.
The nature of assay [2]: TOR pathway GLN3 branch reporter MEP2-GFP changes – S. cerevisiae, multiplex flow cytometry, primary screen (AID 1867;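 active means GFP response, as percent of the DMSO control, above the screen-wide mean plus 3 SD, about 139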;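 further: median GFP channel fluorescence of barcode-gated MEP2-GFP cells measured by flow cytometry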). The settings on record: S. cerevisiae MEP2-GFP strain, 3 h, at 10 µM, stronger effect = higher value, 100% means same as DMSO wells.
The nature of assay [3]: TOR pathway RTG branch CIT2 reporter changes – S. cerevisiae, GFP fusion, multiplex flow cytometry, primary screen (AID 1870;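 active means percent response above a set limit, the screen-wide mean plus 3 SD, cut at about 130% in these data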;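 further: barcoded CIT2-GFP strain pooled with four other GFP strains with rapamycin as positive control; median GFP fluorescence per well over plate mean of DMSO wells so 100% = DMSO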). The settings on record: S. cerevisiae CIT2-GFP expression, 3 h, at 10 µM, stronger effect = higher value.
A short description of assay [4]: TOR pathway LAP4-GFP level changes – S. cerevisiae, multiplex flow cytometry, primary screen (AID 1873;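 active means GFP signal, as percent of the solvent control, above the screen mean plus 3 SD, about 149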). The settings on record: S. cerevisiae LAP4-GFP expression, 3 h, at 10 µM, stronger effect = higher value.
Assay [5] in a line: yeast AGP1-GFP level changes, GLN3 branch – cell-based, multiplex flow cytometry, S. cerevisiae, primary screen (AID 1887;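 active means GFP signal above the screen-wide mean plus 3 SD, that is over about 124.5% of the solvent control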;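 further: AGP1-GFP fusion strain of S. cerevisiae within a five-strain barcoded multiplex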). The note with it: 3 h, at 10 µM, stronger effect = higher value.
Assay [6] in a line: reduced mouse 2C T cell binding to pMHC/ICAM-1 vesicles – MLPCN validation set, flow cytometry, LFA-1/ICAM-1 modulator project, pilot screen (AID 2523;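 active means response below a set limit, under 55% cells CD8-positive and vesicle-bound, and CD8 cells' 90th-percentile brightness under 279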;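 on vesicle binding response: mean PE anti-B7-1 fluorescence of CD8+ cells relative to row control; 100% = QL9-loaded vesicles with DMSO vehicle in the same plate row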). The note with it: 2C mouse CD8+ T cells, at 7 µM, stronger effect = lower value; double positive events: measured here: CD8+/vesicle+ event percentage.
In assay [7] the target is Integrin beta-1 (Homo sapiens) + Integrin alpha-4 (Homo sapiens) (UniProt P13612+P05556). Nature of the assay: alpha4beta1 integrin LIBS antibody binding reduction – U937 cells, HUTS-21 mAb, flow cytometry, validation set, VLA-4 allosteric modulator project, pilot screen (AID 2674;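 active means inhibition above 50%, about 3 SD of the validation set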;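 further: antibody binding induced by the VLA-4 ligand LDV present at three times its Kd; 0% = LDV ligand with antibody and no compound and 100% = antibody without LDV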). The note with it: HUTS-21 LIBS mAb binding, at 6.7 µM, stronger effect = higher value, binding induced by LDV ligand.

A short description of assay [8]: calorie-restriction mimetic ROS inhibitors, yeast – validation compound set, pilot screen (AID 2706;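 active means superoxide response below 65% of plate, a cut near 3 SD across the whole screen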;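 further: yeast exposed to compound for one week at 30 degrees C before staining; 100% = mean of all compound wells on the same plate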). The note with it: S. cerevisiae aging, superoxide DHE fluorescence; at 10 µM; stronger effect = lower value.
The target of assay [9] is Beta-adrenergic receptor kinase 1 (Homo sapiens) (UniProt P25098). The assay is described as follows: GRK2 binders displacing RNA aptamer, biochemical, validation, human GRK2, bead flow cytometry (AID 488806;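 active means aptamer binding inhibition above 30%, about 3 SD of noise from non-fluorescent compounds; inactive means inhibition at or below 30%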). The note with it: bead-bound GRK2, FAM-aptamer displacement, at 10 µM, stronger effect = higher value.
Assay [10] deals with Beta-2 adrenergic receptor (Homo sapiens) (UniProt P07550). The assay is described as follows: agonist-induced loss of surface beta2AR – cell-based, FAP fluorogen, flow cytometry, validation set, pilot screen (AID 504459).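 Further: agonist-driven loss of surface beta2AR via internalization measured by FAP dye flow cytometry.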 The note with it: Am2.2-beta2AR cells, at 10 µM, stronger effect = higher value.
Assay [11] addresses AP-2 complex subunit beta (Homo sapiens) (UniProt P63010). The assay is described as follows: beta-arrestin/AP2 interaction blockers – biochemical, validation set, GST-AP2 beads, flow cytometry, pilot screen (AID 504541;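 active means inhibition above 54%, about 3 SD of non-fluorescent compounds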;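 further: AP2 carries R879A mutation and is captured from E. coli lysate; bead-bound FITC arrestin peptide fluorescence measuring arrestin peptide binding to AP2; 0% = DMSO wells and 100% = excess unlabeled arrestin peptide control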). The settings on record: FITC arrestin peptide, at 10 µM, stronger effect = higher value, AP2 beta2 appendage fragment, R879A mutant.
The nature of assay [12]: cytosolic pH regulators acting via V-ATPase – S. cerevisiae, pHLuorin, HTS validation (AID 504600; in the data active means response above about 15%;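 further: plate controls were DMSO for no effect and reference compound for full effect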). The settings on record: V-ATPase proton transport, at 10 µM, stronger effect = higher value.
Assay [13] has as its system anti-desmoglein-3 scFv antibody binding to human DSG3. The assay is described as follows: blockers of pathogenic pemphigus antibody–desmoglein-3 binding – biochemical, validation compound set, bead-based, flow cytometry, pilot screen (AID 588368;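 active means binding below the plate cutoff, the plate median minus 3 SD, with a reading above zero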;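 further: signal is the median channel fluorescence of bead-bound GFP antibody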). The settings on record: Protein G beads, DSG3-Fc, scFv-GFP binding, at 10 µM, stronger effect = lower value.
Assay [14] in a line: Nile Red efflux blockade in pump-expressing yeast – validation compound set, multiplex, phenotypic, pilot screen (AID 588506;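 active means efflux inhibition above 0.42, the validation set average plus 4 SD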;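 further: Nile Red retained in cells so higher fluorescence means more efflux inhibition; 0 = negative control wells and 1 = enniatin B 25 µM full block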). The settings on record: S. cerevisiae pump-expressing triplex, Nile Red efflux flow cytometry; at 10 µM; stronger effect = higher value; the pumps come from Candida albicans.
Assay [15] deals with ATP-binding cassette sub-family B member 6 (Homo sapiens) (UniProt Q9NP58). Nature of the assay: blockers of ABCB6-driven porphyrin uptake – K562-ABCB6 cells, flow cytometry, validation set, pilot screen (AID 588550;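 active means inhibition above the screen-wide mean plus 3 SD, about 51%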;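 further: 0% = DMSO wells and 100% = benzethonium chloride 70 µM positive control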). The note with it: K562-ABCB6 porphyrin accumulation, 1 h, at 10 µM, stronger effect = higher value.
A short description of assay [16]: AML differentiation inducers, ER-HoxA9 marrow cells – cell-based, GFP/MAC1 double positive, flow cytometry, validation set, primary screen (AID 588685;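 active means differentiation response of at least 50%, scaled between solvent and reference control, from cells with both markers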;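 further: compound exposure lasts four days before antibody staining and flow analysis; 0% = DMSO wells and 100% = 5 µM fulvestrant positive control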). The note with it: stronger effect = higher value, normalized: vehicle 0, fulvestrant 100.

Chain of Integrin beta-1 (Homo sapiens) + Integrin alpha-4 (Homo sapiens) (P05556 whole entry, looked up): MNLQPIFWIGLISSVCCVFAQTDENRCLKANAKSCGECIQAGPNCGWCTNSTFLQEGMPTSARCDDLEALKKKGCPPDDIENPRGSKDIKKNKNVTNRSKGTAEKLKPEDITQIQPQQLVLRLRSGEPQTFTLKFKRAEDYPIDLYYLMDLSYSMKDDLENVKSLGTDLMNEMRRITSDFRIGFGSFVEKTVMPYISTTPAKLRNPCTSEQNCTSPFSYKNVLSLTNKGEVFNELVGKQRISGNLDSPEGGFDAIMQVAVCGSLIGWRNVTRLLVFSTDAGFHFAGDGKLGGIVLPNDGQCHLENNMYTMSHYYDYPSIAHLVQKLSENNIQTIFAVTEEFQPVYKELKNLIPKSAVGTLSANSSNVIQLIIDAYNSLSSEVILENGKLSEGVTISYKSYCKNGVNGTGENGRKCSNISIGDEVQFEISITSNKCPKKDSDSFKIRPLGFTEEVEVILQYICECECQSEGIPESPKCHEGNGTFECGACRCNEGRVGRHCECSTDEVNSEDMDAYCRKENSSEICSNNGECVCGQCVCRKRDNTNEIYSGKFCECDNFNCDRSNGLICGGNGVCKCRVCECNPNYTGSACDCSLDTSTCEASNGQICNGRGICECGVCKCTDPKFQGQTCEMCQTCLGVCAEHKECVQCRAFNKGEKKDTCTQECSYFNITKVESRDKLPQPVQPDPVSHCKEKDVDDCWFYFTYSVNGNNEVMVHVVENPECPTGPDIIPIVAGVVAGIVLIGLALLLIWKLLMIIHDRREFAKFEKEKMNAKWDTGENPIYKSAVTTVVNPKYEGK
Chain of Integrin beta-1 (Homo sapiens) + Integrin alpha-4 (Homo sapiens) (P13612 whole entry, looked up): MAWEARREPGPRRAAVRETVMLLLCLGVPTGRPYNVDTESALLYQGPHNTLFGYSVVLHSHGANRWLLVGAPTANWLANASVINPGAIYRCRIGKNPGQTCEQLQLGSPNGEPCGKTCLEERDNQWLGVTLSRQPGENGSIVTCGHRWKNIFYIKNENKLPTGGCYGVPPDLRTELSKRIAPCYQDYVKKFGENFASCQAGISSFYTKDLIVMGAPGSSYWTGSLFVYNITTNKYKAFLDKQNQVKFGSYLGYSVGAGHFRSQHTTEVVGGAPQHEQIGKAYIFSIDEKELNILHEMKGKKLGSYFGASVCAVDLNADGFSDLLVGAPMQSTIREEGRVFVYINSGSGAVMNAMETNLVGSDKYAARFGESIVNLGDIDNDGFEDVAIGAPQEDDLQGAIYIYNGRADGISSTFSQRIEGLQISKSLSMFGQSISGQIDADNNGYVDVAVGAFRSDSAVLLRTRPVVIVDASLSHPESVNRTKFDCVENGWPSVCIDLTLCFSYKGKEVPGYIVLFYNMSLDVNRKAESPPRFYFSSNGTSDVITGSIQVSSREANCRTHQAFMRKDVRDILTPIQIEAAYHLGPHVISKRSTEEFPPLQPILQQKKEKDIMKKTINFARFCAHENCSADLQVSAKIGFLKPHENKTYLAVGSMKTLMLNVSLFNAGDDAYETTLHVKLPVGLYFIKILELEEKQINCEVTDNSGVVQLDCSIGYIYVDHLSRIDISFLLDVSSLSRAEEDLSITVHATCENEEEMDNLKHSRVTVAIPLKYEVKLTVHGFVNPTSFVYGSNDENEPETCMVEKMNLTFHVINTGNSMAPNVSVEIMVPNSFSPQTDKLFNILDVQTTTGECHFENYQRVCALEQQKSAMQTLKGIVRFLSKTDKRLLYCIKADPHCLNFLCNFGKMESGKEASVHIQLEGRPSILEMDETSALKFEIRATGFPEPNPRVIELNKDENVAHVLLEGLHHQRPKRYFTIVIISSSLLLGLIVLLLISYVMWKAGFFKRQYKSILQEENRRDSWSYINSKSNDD
Chain of ATP-binding cassette sub-family B member 6 (Homo sapiens) (Q9NP58 whole entry, looked up): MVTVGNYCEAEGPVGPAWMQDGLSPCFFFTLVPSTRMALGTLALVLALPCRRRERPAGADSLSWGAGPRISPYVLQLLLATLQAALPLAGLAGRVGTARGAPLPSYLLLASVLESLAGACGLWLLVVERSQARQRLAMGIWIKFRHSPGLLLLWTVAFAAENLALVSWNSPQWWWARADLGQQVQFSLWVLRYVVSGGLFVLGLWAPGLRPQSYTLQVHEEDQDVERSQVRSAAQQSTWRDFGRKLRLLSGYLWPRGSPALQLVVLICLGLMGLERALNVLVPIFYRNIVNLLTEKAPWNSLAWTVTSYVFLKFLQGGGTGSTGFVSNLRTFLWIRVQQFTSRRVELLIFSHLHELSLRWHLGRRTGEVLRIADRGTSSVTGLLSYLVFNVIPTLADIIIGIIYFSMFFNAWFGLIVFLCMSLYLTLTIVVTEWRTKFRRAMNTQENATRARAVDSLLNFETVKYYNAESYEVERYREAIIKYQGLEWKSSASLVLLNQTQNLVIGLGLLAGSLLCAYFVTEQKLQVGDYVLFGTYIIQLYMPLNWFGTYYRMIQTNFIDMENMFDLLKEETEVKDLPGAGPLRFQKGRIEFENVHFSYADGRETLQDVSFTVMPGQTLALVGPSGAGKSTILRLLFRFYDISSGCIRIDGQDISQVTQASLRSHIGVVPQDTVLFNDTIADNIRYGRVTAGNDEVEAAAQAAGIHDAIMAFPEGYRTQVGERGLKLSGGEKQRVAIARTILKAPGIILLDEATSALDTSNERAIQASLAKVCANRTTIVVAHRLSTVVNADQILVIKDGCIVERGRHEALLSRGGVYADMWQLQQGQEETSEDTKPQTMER
Chain of AP-2 complex subunit beta (Homo sapiens) (P63010 whole entry, looked up, the tested form may be a part, one chain of several): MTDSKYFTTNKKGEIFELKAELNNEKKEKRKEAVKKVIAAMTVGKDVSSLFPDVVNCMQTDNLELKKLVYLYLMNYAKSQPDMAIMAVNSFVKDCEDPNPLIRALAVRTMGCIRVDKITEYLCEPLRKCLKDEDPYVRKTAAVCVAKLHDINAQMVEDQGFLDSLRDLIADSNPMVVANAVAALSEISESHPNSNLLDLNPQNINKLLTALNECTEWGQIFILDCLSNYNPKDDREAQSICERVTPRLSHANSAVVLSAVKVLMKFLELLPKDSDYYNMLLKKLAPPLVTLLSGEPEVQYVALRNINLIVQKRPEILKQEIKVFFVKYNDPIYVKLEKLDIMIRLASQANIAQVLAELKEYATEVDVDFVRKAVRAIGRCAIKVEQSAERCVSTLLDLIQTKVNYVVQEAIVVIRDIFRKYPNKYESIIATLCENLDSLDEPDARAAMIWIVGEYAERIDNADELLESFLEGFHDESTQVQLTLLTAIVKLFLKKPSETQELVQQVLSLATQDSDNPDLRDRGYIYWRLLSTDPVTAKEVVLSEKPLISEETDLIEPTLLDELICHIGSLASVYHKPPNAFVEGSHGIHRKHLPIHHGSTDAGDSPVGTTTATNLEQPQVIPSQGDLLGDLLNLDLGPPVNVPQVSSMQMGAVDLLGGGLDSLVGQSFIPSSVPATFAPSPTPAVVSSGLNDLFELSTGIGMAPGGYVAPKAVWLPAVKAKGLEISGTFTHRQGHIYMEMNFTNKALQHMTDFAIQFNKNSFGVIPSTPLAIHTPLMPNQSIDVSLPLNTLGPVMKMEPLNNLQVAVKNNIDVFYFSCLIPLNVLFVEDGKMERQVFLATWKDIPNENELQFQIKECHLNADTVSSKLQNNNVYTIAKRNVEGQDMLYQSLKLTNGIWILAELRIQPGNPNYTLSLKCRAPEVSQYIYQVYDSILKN
Chain of Beta-2 adrenergic receptor (Homo sapiens) (P07550 whole entry, looked up): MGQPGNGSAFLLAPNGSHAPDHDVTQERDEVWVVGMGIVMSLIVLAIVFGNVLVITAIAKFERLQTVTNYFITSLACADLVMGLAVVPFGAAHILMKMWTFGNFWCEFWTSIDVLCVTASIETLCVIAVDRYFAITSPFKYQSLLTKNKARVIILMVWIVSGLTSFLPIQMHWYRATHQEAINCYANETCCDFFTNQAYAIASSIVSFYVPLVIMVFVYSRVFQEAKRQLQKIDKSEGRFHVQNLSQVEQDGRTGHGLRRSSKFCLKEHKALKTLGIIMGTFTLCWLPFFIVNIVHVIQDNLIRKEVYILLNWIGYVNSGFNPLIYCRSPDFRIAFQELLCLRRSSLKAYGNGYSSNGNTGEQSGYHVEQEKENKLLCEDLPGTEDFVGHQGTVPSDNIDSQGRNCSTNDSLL
Chain of Beta-adrenergic receptor kinase 1 (Homo sapiens) (P25098 whole entry, looked up): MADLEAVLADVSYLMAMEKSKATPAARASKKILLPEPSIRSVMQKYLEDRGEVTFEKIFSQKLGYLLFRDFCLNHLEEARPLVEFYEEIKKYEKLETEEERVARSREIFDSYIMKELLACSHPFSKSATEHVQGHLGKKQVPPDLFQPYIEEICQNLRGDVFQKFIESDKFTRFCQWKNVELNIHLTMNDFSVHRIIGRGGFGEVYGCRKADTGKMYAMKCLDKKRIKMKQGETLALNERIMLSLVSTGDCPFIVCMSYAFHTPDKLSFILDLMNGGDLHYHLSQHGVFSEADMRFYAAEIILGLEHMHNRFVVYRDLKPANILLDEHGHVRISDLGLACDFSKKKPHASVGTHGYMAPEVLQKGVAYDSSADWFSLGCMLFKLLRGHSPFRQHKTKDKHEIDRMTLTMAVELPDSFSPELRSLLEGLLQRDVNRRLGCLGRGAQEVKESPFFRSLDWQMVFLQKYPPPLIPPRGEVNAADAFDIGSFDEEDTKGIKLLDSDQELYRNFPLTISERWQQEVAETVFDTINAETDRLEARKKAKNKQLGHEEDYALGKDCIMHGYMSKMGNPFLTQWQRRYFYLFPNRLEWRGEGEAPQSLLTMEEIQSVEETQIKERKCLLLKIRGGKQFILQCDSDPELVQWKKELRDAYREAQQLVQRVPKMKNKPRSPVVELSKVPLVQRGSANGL

On to `CC(C)(C)OC(=O)N1CC(O)CC1C(=O)OCC(=O)c1ccc(Cl)cc1` (stereo not given), for which, in assay [1], the percent of DMSO control GFP is 105% (inactive). Also, the GFP response vs DMSO is 98.3% (inactive) in assay [2] and 90.7% (inactive) in [4]. Moreover, in [3], the percent response of DMSO control is 113% (inactive). The GFP response, % of DMSO in [5] is 105% (inactive). The double positive events in assay [6] is 61.3%. Besides, the vesicle binding response in assay [6] is 222% (inactive). For the same molecule, the inhibition in [7] is 2.66% (inactive); in assay [11], -13.3% (inactive); in assay [15], -6% (inactive). Also, the superoxide response (% of plate) in assay [8] was 105% (inactive). In addition, the aptamer binding inhibition in assay [9] was 0% (inactive). In addition, the response in assay [10] was -16.2% (inactive); in assay [12], 2.73% (inactive). In assay [13], the binding (% of control) is 98.2% (inactive). In assay [14], the efflux inhibition (fraction of control) is 0.14 (inactive). Further, the differentiation response in assay [16] is 8.06% (inactive).
Regarding `COc1cc(NC(=O)COc2ccccc2)c(OC)cc1NC(C)=O`, the percent of DMSO control GFP in [1] is 101% (inactive). The figures for the GFP response vs DMSO in assay [2] and in assay [4] were 133% (inactive) and 94.6% (inactive), respectively. In addition, the percent response of DMSO control in [3] was 114% (inactive). In assay [5], the GFP response, % of DMSO is 101% (inactive). The double positive events in assay [6] came out at 59.7%. In addition, the vesicle binding response in assay [6] was 216% (inactive). The figures for the inhibition in assay [7], in assay [11] and in assay [15] were -14.9% (inactive), -5.93% (inactive) and 0% (inactive), respectively. Further, the superoxide response (% of plate) in assay [8] is 93% (inactive). Also, the aptamer binding inhibition in assay [9] was 1% (inactive). In addition, the response was -3.81% (inactive) in [10] and -0.91% (inactive) in assay [12]. In assay [13], the binding (% of control) was 110% (inactive). Besides, in assay [14], the efflux inhibition (fraction of control) was -0.42 (inactive). For the same molecule, in assay [16], the differentiation response is 5.73% (inactive).
As for `COc1ccc2cc(C(=O)OC(C)C)sc(=O)c2c1OC`, in assay [1], the percent of DMSO control GFP is 106% (inactive). In addition, the figures for the GFP response vs DMSO in [2] and in assay [4] were 98.6% (inactive) and 121% (inactive), respectively. Moreover, the percent response of DMSO control in assay [3] is 95.1% (inactive). Moreover, in assay [5], the GFP response, % of DMSO was 106% (inactive). The molecule further yielded a double positive events in assay [6] of 61.9%. Further, the vesicle binding response in assay [6] is 220% (inactive). Moreover, the inhibition in [7] is 3.99% (inactive); in [11], -1.55% (inactive); in assay [15], 4% (inactive). Besides, the superoxide response (% of plate) in [8] was 112% (inactive). For the same molecule, the aptamer binding inhibition in [9] was 0% (inactive). Besides, the response was -12.6% (inactive) in assay [10] and -19.1% (inactive) in assay [12]. The binding (% of control) in assay [13] is 85.1% (inactive). Moreover, in [14], the efflux inhibition (fraction of control) is 0 (inactive). In addition, in assay [16], the differentiation response was 11.8% (inactive).
In the case of `CC(=O)O[C@H]1C[C@@]2(C)[C@@H](C[C@@H](O)[C@H]3[C@@]4(C)CC[C@@H](O)[C@@H](C)C4CC[C@@]32C)/C1=C(\CCC=C(C)C)C(=O)O` (stereo not given in full), the percent of DMSO control GFP in assay [1] is 102% (inactive). Moreover, the GFP response vs DMSO was 107% (inactive) in assay [2] and 106% (inactive) in assay [4]. Also, the percent response of DMSO control in assay [3] was 104% (inactive). The GFP response, % of DMSO in assay [5] was 115% (inactive). The double positive events in assay [6] was 63.4%. Besides, the vesicle binding response in assay [6] is 177% (inactive). Also, the inhibition was 11.7% (inactive) in assay [7], -14.5% (inactive) in [11] and 3% (inactive) in assay [15]. Also, in [8], the superoxide response (% of plate) was 116% (inactive). Besides, the aptamer binding inhibition in [9] is -1% (inactive). The response in [10] is -16.8% (inactive); in [12] it was -3.26% (inactive). For the same molecule, the binding (% of control) in [13] is 100% (inactive). Further, the efflux inhibition (fraction of control) in assay [14] is 0.17 (inactive). For the same molecule, the differentiation response in [16] was -9.91% (inactive).
Take `CS(=O)(=O)c1cccc(C(=O)Oc2ccccc2)c1`: the percent of DMSO control GFP in assay [1] is 104% (inactive). Moreover, the GFP response vs DMSO in assay [2] was 97.2% (inactive); in [4] it was 82.8% (inactive). The percent response of DMSO control in assay [3] is 106% (inactive). The GFP response, % of DMSO in assay [5] was 101% (inactive). This molecule also returned a double positive events in [6] of 60.5%. For the same molecule, the vesicle binding response in assay [6] is 76.6% (inactive). Besides, the inhibition in [7] is 9.92% (inactive); in [11], -4.57% (inactive); in [15], 3% (inactive). In assay [8], the superoxide response (% of plate) was 99% (inactive). Besides, in [9], the aptamer binding inhibition was 3% (inactive). The response in assay [10] is -8.78% (inactive); in assay [12], -0.27% (inactive). For the same molecule, the binding (% of control) in assay [13] is 100% (inactive). In addition, in assay [14], the efflux inhibition (fraction of control) was -0.1 (inactive). For the same molecule, the differentiation response in assay [16] was 10% (inactive).
